Test [1] is described as follows: CCTE_Deisenroth_H295R-HTRF_384WELL_ESTRADIOL: CCTE's H295R-HTRF Assay Evaluation of Estradiol Concentration, Deisenroth Lab (AID 2284361; active = hit-call score of the fitted dose curve at least 0.9, where 1 is the maximum; inactive = score below 0.9). As to conditions: actives raise or lower the signal. The protocol:
CCTE_Deisenroth_H295R-HTRF_384WELL assay is a cell-based, multiplex-readout assay that uses H295R, a human adrenocortical carcinoma cell line, with measurements taken at 48 hours after chemical dosing in a 384-well microplateCCTE_Deisenroth_H295R-HTRF_384WELL_ESTRADIOL is one of 3 assay components calculated in the CCTE_Deisenroth_H295R-HTRF_384WELL assay (2 hormones and 1 viability components). It is designed to make measurements of hormone induction, a form of inducible reporter, as detected with Homogenous Time Resolved Fluorescence immunoassay technology.This assay endpoint, CCTE_Deisenroth_H295R-HTRF_384WELL_ESTRADIOL, was analyzed with bidirectional fitting relative to DMSO as the negative control and baseline of activity. Using a type of inducible reporter, gain or loss-of-signal activity using Homogenous Time Resolved Fluorescence technology was used to understand synthesis of estradiol in the H295R cell line at 48hr of chemical exposure. To generalize the intended target to other relatable targets, this assay endpoint is annotated to the steroid hormone intended target family, where the subfamily is estrogens.
Standard operating procedures for the cell culture medium, maintenance, expansion, and cryopreservation of the NCI-H295R adrenocortical carcinoma adherent cell line were adopted directly from guideline specifications7,13. The assay workflow follows a three-day protocol consistent with the paradigm defined in OECD TG 456 and U.S. EPA OCSPP Guideline 890.1550. On day 0, cells are plated in 384-well microplates and acclimated for 24 hours. On Day 1, test chemicals are dispensed into separate 384-well microplates in a nine-point 2X dilution series (0.002 - 200 uM). Without aspirating the growth medium on the assay plates, test chemical suspension is dispensed to achieve a final 1X nominal concentration. Each chemical is run in technical triplicate at a final dilution series of 0.001 - 100 uM. On Day 3, following a 48-hour incubation period with test chemical, the conditioned medium samples are collected and transferred to 384-well sample storage plates. HTRF direct immunoassay technology is employed to detect E2 and T analytes in H295R conditioned medium. HTRF assays for E2 and T are performed with matched conditioned medium samples according to the manufacturer's protocol. Fluorescent endpoint measurements are conducted with a microplate reader equipped with an HTRF-compatible filter set (ex: 320 (10) nM; em: 620 (10) and 665 (10) nM). A multiplexed cell viability assay is implemented on the same plates used for chemical testing using the Promega CellTiter-Glo 2.0 assay. […] After collecting conditioned medium samples on Day 3, the viability assay is immediately performed and luminescence readings measured on a microplate reader. […]
(TR-FRET usually uses a lanthanide donor and a delayed reading to cut background.)

Test [2] in a line: CCTE_Deisenroth_H295R-HTRF_384WELL_TESTOSTERONE: CCTE's H295R-HTRF Assay Evaluation of Testosterone Concentration, Deisenroth Lab (AID 2284373; active = hit-call score of the fitted dose curve at least 0.9, where 1 is the maximum; inactive = score below 0.9). As to conditions: actives raise or lower the signal. A digest of the protocol:
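H295R cells were acclimated 24 h, then exposed 48 h to nine concentrations (0.001–100 uM final) in technical triplicate, n=5. Testosterone in conditioned medium was measured by HTRF (em 620/665 nm). Fitting was bidirectional versus DMSO; CellTiter-Glo viability ran on the same plates.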

Test [3] in a line: CCTE_Deisenroth_H295R-HTRF_384WELL_CTOX: Cytotoxicity Assessment in CCTE's H295R-HTRF Assay, Deisenroth Lab (AID 2284380). A digest of the protocol: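 H295R adrenocortical carcinoma cells plated 24 h, then exposed 48 h to nine-point series 0.001–100 uM final, triplicate, n=5. ATP measured by CellTiter-Glo 2.0 luminescence on same plates after medium collection; loss versus DMSO.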

Test [4] has as its system TTR (gene 7276). As to the kind of experiment: CCTE_GLTED_hTTR_0.125uM: CCTE's human Transthyretin (hTTR) Inhibition Assay, with 0.125uM TTR, Great Lakes Toxicology and Ecology Division (GLTED) Lab (AID 2284431; active = hit-call score of the fitted dose curve at least 0.9, where 1 is the maximum; inactive = score below 0.9;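 also: hits lower the fluorescence signal relative to DMSO baseline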). A digest of the protocol:
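Fluorescence (380 ex, 475 em) reported the ANSA probe remaining bound to 0.125uM human transthyretin. Chemicals were incubated with the protein for 2 hours; activity was scored as loss of signal against DMSO negative control.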

Test [5] can be described thus: CCTE_Mundy_HCI_iCellGluta_NOG_NeuronCount: CCTE's Neurite Outgrowth Assay in iCellGluta cells for Neuron Count, Mundy Lab (AID 2284340).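 Also: cells fixed about 48 h after compound addition.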 A digest of the protocol:
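Neuron count read by automated high-content imaging of Hoechst 33342 and betaIII-tubulin/Alexa Fluor-488 labelling in human iPSC glutamatergic neurons. Activity fitted relative to DMSO.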

Test [6] in a line: CCTE_Mundy_HCI_iCellGluta_NOG_NeuriteCount: CCTE's Neurite Outgrowth Assay in iCellGluta cells for Neurite Count, Mundy Lab (AID 2284342).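 Also: chemical exposure about 48 hours starting 2 hours after plating.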
The test system of test [7] is SERPINA7 (gene 6906). The experiment in a line: CCTE_GLTED_hTBG: CCTE's human Thyroxine-binding Globulin (TBG) Inhibition Assay, Great Lakes Toxicology and Ecology Division (GLTED) Lab (AID 2284343).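 Also: active chemicals lower fluorescence versus DMSO baseline by displacing probe.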 A digest of the protocol:
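Measures how far test chemicals displace ANSA bound to purified human TBG. The read-out is fluorescence at 380 nm excitation and 475 nm emission, taken after 2 h of incubation.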

Test [8] in a line: VALA_MIGHUV1_ScratchOnly_WoundArea: VALA Sciences human Umbilical Vein Endothelial Cell Migration (MIGHUV) Assay, Area of Scratch Wound Inhibited Recovery (AID 2284336). Put shortly:
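HUVEC monolayers (9000 cells/well) were scratched after 24 h, dosed within 30 min (six concentrations, triplicate, 0.1% DMSO), allowed 24 h recovery, then fixed. Hoechst-stained nuclei in the wound imaged; cytochalasin D as reference.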

Test [9] is described as follows: VALA_TUBHUV_Agonist_TubuleLength: VALA Sciences human Umbilical Vein Endothelial Tubule Formation (TUBHUV) Agonism Assay (AID 2284337). Put shortly:
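HUVEC co-cultured with fibroblasts (1:3) 3 days in 10 ng/ml VEGF, then 3 days with compound plus VEGF; 0.1 % DMSO neutral control. Fixed, nuclear and CD31 stained; tubule length by fluorescence imaging.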

Test [10] can be described thus: VALA_TUBIPS_Agonist_CellCount: Viability Assessment in the VALA Sciences human iPS-derived Endothelial Tubule Formation (TUBIPS) Agonism Assay (AID 2284338).

Results filed as inconclusive are left out. Calls of active or inactive are those of the source. The calls were made as follows, unless noted: active = hit-call score of the fitted dose curve at least 0.9, where 1 is the maximum; inconclusive = response in the unintended direction; inactive = score below 0.9.

By AC50 is commonly meant the midpoint of the concentration-response curve, whichever way the signal moves.

For the molecule `CCCOCC(=Nc1ccc(Cl)cc1C(F)(F)F)n1ccnc1`, the AC50 is 0.27 µM (active) in test [1], 0.414 µM (active) in test [2] and 3.56 µM (active) in test [4]. Further, the molecule was classed as inactive in test [3].

Take `C=C(C)[C@H]1Cc2c(ccc3c2O[C@@H]2COc4cc(OC)c(OC)cc4[C@@H]2C3=O)O1`: the results for the AC50 in test [5] and in test [6] were 0.0672 µM (active) and 0.907 µM (active), respectively.

Take `CCOP(=S)(OCC)Oc1ccc([N+](=O)[O-])cc1`: the outcome in [5] and in [6] was inactive. The AC50 in [7] was 11.6 µM (active).

As to `CCCSP(=O)(OCC)Oc1ccc(Br)cc1Cl` (stereo unspecified), the AC50 in test [7] is 14.1 µM (active); in test [4] it was 3.6 µM (active).

Regarding `O=C(O)c1cc(Oc2ccc(C(F)(F)F)cc2Cl)ccc1[N+](=O)[O-]`, the half-maximal activity concentration (AC50) in test [7] is 4.45 µM (active).

Consider `CC[C@H](C)[C@H]1O[C@]2(C=C[C@@H]1C)C[C@@H]1C[C@@H](C/C=C(\C)[C@@H](O[C@H]3C[C@H](OC)[C@@H](O[C@H]4C[C@H](OC)[C@@H](NC)[C@H](C)O4)[C@H](C)O3)[C@@H](C)/C=C/C=C3\CO[C@@H]4[C@H](O)C(C)=C[C@@H](C(=O)O1)[C@]34O)O2`, for which the AC50 in test [5] is 0.896 µM (active); in test [6] it was 0.824 µM (active).

For `COc1cccc(C(=O)NN(C(=O)c2cc(C)cc(C)c2)C(C)(C)C)c1C`, the AC50 in [4] was 20.6 µM (active).

With `S=C1NCCN1`, the result in test [8], in [9], in test [10], in test [5] and in [6] was inactive.

On to `Cc1cc(C2CC2)nc(Nc2ccccc2)n1`, for which, in test [4], the AC50 is 14.8 µM (active).

Turning to `CCCSP(=O)(OCC)SCCC`, the outcome in test [5] and in test [6] was inactive.

For the molecule `CCOP(=S)(OCC)SCCSCC`, in [5], the outcome was inactive. Further, the AC50 in test [7] is 13.9 µM (active).

As to `Cc1ccn2nc(S(=O)(=O)Nc3c(F)cccc3F)nc2n1`, in test [7], the outcome was inactive.

As to `CC1=NNC(=O)N(/N=C/c2cccnc2)C1`, the call in test [8], in test [9], in test [10], in test [5] and in test [6] was inactive.

`CN(C)[C@@H]1C(=O)C(C(N)=O)=C(O)[C@@]2(O)C(=O)C3=C(O)c4c(O)cccc4[C@@](C)(O)[C@H]3[C@H](O)[C@@H]12`: the AC50 in test [8] is 90.1 µM (active); in test [9], 7.49 µM (active); in test [10] it was 9.92 µM (active); in test [5], 13.4 µM (active); in test [6], 19.9 µM (active).

Take `FC(F)C(F)(F)OCC(Cn1cncn1)c1ccc(Cl)cc1Cl` (stereo unspecified): the AC50 in test [7] is 10.1 µM (active).

`CON=C(C(=O)OC)c1ccccc1CON=C(C)c1cccc(C(F)(F)F)c1`: the AC50 in test [5] is 50 µM (active); in test [6] it was 24.6 µM (active).

Take `CSC1=N[C@@](C)(c2ccccc2)C(=O)N1Nc1ccccc1`: the molecule was classed as inactive in [5] and in [6].

Consider `CC(C1CC1)C(O)(Cn1cncn1)c1ccc(Cl)cc1` (stereo unspecified), for which the call in [1], in [2] and in [3] was inactive.

For the molecule `C[Si](Cn1cncn1)(c1ccc(F)cc1)c1ccc(F)cc1`, the AC50 in test [7] was 4.09 µM (active); in test [1], 0.968 µM (active). Further, the molecule was called inactive in test [2] and in test [3].

Regarding `Nc1c(Cl)cc([N+](=O)[O-])cc1Cl`, the concentration at half-maximal activity (AC50) in test [4] was 0.176 µM (active).

Regarding `CC(=NC#N)N(C)Cc1ccc(Cl)nc1`, the result in [5] and in [6] was inactive.

As for `CN1COCN(Cc2cnc(Cl)s2)C1=N[N+](=O)[O-]`, in [6], the call was inactive.

Consider `CCCCSP(=O)(SCCCC)SCCCC`, for which the AC50 in test [5] was 49.9 µM (active). Moreover, the call in test [6] was inactive.

As to `CCCCN(CC)c1c([N+](=O)[O-])cc(C(F)(F)F)cc1[N+](=O)[O-]`, in test [7], the AC50 is 2.78 µM (active).

`CCOP(=O)(OCC)Oc1cc(C)nc(C(C)C)n1`: the molecule was called inactive in test [5] and in test [6].

As to `C[N+]1(C)CCCCC1`, the molecule was classed as inactive in test [5] and in test [6].

`CCOP(=O)(NC(C)C)Oc1ccc(SC)c(C)c1` (stereo unspecified): the figures for the concentration at half-maximal activity (AC50) in test [5] and in test [7] were 51 µM (active) and 14.6 µM (active), respectively. For the same molecule, the call in test [6] was inactive.

Regarding `CCC(CC)Nc1c([N+](=O)[O-])cc(C)c(C)c1[N+](=O)[O-]`, the figures for the concentration at half-maximal activity (AC50) in test [7] and in test [4] were 1.64 µM (active) and 0.448 µM (active), respectively.

Take `CC1(C(=O)Nc2ccc(O)c(Cl)c2Cl)CCCCC1`: the half-maximal activity concentration (AC50) in test [4] is 7.98 µM (active).

For `COP(=O)(OC)OC(Br)C(Cl)(Cl)Br` (stereo unspecified), the half-maximal activity concentration (AC50) in [5] is 21.7 µM (active); in test [6] it was 16.4 µM (active).

Take `CCOP(=S)(Oc1cnc(C(C)(C)C)nc1)OC(C)C` (stereo unspecified): the half-maximal activity concentration (AC50) in test [5] is 16 µM (active); in test [6], 23.9 µM (active); in test [7], 16.7 µM (active).

In the case of `COP(=O)(NC(C)=O)SC` (stereo unspecified), the outcome in test [5] and in test [6] was inactive.

As for `CCCCOC(=O)c1ccccc1C(=O)O`, in test [1], the AC50 is 54.9 µM (active). The outcome in test [2] and in test [3] was inactive.

For the molecule `CCOP(=S)(OCC)OC(Cl)C(Cl)(Cl)Cl` (stereo unspecified), the molecule was called inactive in test [5] and in [6]. Further, the half-maximal activity concentration (AC50) in test [4] was 33.2 µM (active).

With `CC(C)N(C(=O)SCC(Cl)=C(Cl)Cl)C(C)C`, the AC50 was 22.4 µM (active) in test [5] and 23.2 µM (active) in test [6].

Regarding `O=[N+]([O-])c1cc(C(F)(F)F)c(Cl)c([N+](=O)[O-])c1Nc1ncc(C(F)(F)F)cc1Cl`, the outcome in test [8] and in [10] was inactive. In addition, the AC50 in [5] is 3.14 µM (active); in test [6], 0.937 µM (active); in test [7] it was 0.388 µM (active); in test [4], 0.0665 µM (active).

The record behind these values is PubChem BioAssay (EPA / NIEHS).
